a7 integrin act: activators of alpha7 integrin expression for muscular dystrophy; alpha7betagal myoblasts, beta-gal FDG fluorescence, 48 h; Potency, µM (doses to about 38.3 µM), actives largely listed as activators; hit rate 0.064% among 350,000; AID 624291; note: nearly all actives have a fitted effect of over 60% in size
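alpha7betagal+/- myoblasts (passage 13, 250/well) treated 48 h at 37C with compounds at 1:260 dilution of DMSO stock. Lysed, then beta-galactosidase activity read as FDG fluorescence (ex 480/em 540) after 30 min, with pre-read for autofluorescence.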
Gal4-VP16 FLuc: inhibits Gal4-VP16 luciferase reporter, ROR gamma counter-screen. Drosophila S2 Gal4-VP16 UAS-luciferase, luminescence, 20 h. Potency, µM (titrated, usually from 53.6 µM), hits mostly inhibitors. hit rate 3.5% among 310,000;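 note: Gal4-VP16 expression switched on by copper sulfate through the metallothionein promoter; nearly all actives have a fitted effect of over 50% in size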
BCR signal inh: blocks chronic active B-cell receptor signaling | ABC-DLBCL IkBa-CBG/CBR reporter, luminescence ratio, 4 h | Potency, µM (top dose mostly 46.1 µM), most hits filed as inhibitors | hit rate 0.05% among 340,000; active = well fitted inhibition curve with a large enough effect in the signal ratio, with a control signal flat, not every such curve was filed as active; inconclusive = small, poorly fitted or top-dose-only effect, or effect the other way, or a change in a side signal; the % refers to the signal ratio
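Concentration-response series (up to 46 uM) were applied to TMD8 dual-reporter cells for 4 h at 37C with doxycycline. Green/red ratio, after filter-overlap correction, defined %Activity; red signal alone was normalised to basal cells and zero luminescence.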
Mito fusion act: blocks mitochondrial division or promotes mitochondrial fusion | hit rate 0.23% among 320,000 | S. cerevisiae fusion-defective mutant growth rescue, CellTiterGlo 48 h | Potency, µM (highest dose often 46.1 µM), usual class: activators | AID 485298; note: nearly all actives have a fitted effect of over 45% in size
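Temperature-sensitive fusion-defective S. cerevisiae (e.g. fzo1-1, mgm1-5) were grown with compound in YPEG medium (3% ethanol, 3% glycerol) for 48 hours at 37C. Growth rescue was measured as viability by CellTiterGlo luminescence after 10 minutes at ambient.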
RORg inh: ROR gamma (mouse) transcription inhibition; P51450; Drosophila S2 Gal4-RORgamma UAS-luciferase reporter, 20 h; Potency, µM (highest dose often 53.6 µM), hits mostly inhibitors; hit rate 5.4% among 310,000; AID 2551; note: nearly all actives have a fitted effect of over 60% in size
Target sequence (P51450 whole entry, looked up, the tested form may be a part): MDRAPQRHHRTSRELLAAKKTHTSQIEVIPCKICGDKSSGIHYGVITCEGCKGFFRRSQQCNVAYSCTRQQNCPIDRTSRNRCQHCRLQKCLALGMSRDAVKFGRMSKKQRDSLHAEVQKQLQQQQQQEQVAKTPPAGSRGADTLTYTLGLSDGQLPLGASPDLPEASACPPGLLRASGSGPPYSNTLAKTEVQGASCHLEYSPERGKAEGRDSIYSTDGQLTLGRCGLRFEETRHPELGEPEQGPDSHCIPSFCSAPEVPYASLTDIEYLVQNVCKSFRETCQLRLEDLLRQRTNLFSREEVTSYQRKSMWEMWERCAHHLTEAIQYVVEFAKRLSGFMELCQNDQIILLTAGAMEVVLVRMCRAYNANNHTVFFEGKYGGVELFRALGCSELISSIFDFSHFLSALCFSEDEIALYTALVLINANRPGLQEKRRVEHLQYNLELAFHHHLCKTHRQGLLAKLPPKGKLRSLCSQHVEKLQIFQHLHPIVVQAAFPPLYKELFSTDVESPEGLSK
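Drosophila Schneider cells stably carrying a metallothionein-driven Gal4 DBD–ROR gamma fusion and a UAS-Photinus luciferase reporter were exposed to compound for 1 hr, then induced with copper sulfate (700 uM final) for 20 hr at ambient temperature before luminescence reading.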
uPA generation: blocks generation of uPA at the cell surface; cell surface uPA generation assay, qHTS; AID 540303; hit rate 0.31% among 330,000; Potency, µM (top dose mostly 38.3 µM), usual class: inhibitors; active = well fitted inhibition curve with a large enough effect; inconclusive = small, poorly fitted or top-dose-only effect; inactive = no such curve, though single readings can be large or run the other way; tested in mouse RAW 264.7 cells; note: nearly all actives have a fitted effect of over 55% in size
Hits are given with their value; . = inactive; ? = inconclusive; / = not tested or not shown; [ ] = remark or other dose. Shown are actives, neighbours in structure and some others; about 5.5% of the full set was active somewhere. Unless noted, calls come from the whole dose curve; as a rule, active = well fitted curve in the direction sought with a large enough effect; inconclusive = small, poorly fitted or top-dose-only effect, or another doubt; inactive = no such curve, though single readings can be large; an effect the other way counts as inactive or inconclusive.

SMILES | a7 integrin act | Gal4-VP16 FLuc | BCR signal inh | Mito fusion act | RORg inh | uPA generation
O=C1CC(c2cc(-c3ccccc3)no2)C1 | . | . | . | . | . | .
CCO[C@H]1O[C@@H]([C@H](COCc2ccccc2)OCc2ccccc2)[C@@H](OCc2ccccc2)[C@H]1O | / | . | / | / | .[2.98 µM] | /
O=C(N/N=C\c1c(O)ccc2ccccc12)c1ccc(O)cc1 | . | 5.6µM | ? | . | 5µM | ?
Cc1[nH]n(C(N)=S)c(=O)c1N=Nc1ccccc1C(F)(F)F | . | 2.51µM | ? | ? | 0.316µM | .
CCc1sc(C(=O)Nc2nc(C)cs2)cc1C | ? | 11µM | ? | . | 5µM | .
CC(=O)NC(c1ccc(Cl)cc1)c1ccc2cccnc2c1O (stereo not given) | . | / | / | / | / | ?
CCN(CC(=O)NCc1ccc(Cl)cc1)C(=O)c1ccc(S(=O)(=O)NCc2ccco2)cc1 | . | . | ? | . | . | .
Cn1c2ccccc2c2cc(/C=N/NC(=O)c3ccc(N)cc3)ccc21 | . | . | ? | . | . | .
CCn1c2ccccc2c2nnc(SCc3ccccc3)nc21 | . | ? | ? | 16µM | ? | .
O=C(/C=C/c1ccccc1)NC(NC(=S)Nc1ccc(Cl)cc1Cl)C(Cl)(Cl)Cl (stereo not given) | . | 5µM | ? | . | ? | .
NNc1nc2c(F)cc(F)cc2s1 | . | 18µM | ? | . | ? | .
CC(=O)Nc1ccn(C2OC(C(COC(C)=O)NC(=O)C(C)NC(=O)OC(C)(C)C)C(OC(C)=O)C2OC(C)=O)c(=O)n1 (stereo not given) | / | . | / | / | . | /
COc1cccc2c1C(=O)c1c(O)c3c(c(O)c1C2=O)C[C@](O)(C(=O)CO)C[C@H]3O[C@@H]1C[C@H](N)[C@H](O)[C@H](C)O1 | / | 7.1µM | / | / | 1.1µM | /
S=C(NC1CCCC1)NC1CC1 | . | ? | . | . | 13µM | .
C/C(=N\NC(=O)CN(c1ccccc1)S(C)(=O)=O)c1ccccc1O | . | 3.5µM | . | . | 0.71µM | .
COc1ccc(-c2nnc(NC(=O)CSc3ccccc3)s2)cc1OC | . | 22µM | ? | . | ? | .
CC(=O)CCC1C2C(O)C(C(C)C)C(OC(=O)/C=C/c3ccccc3)CC12C (stereo not given) | . | ? | . | 3.5µM | . | .
CCOC(=O)c1c(NC(=O)COc2ccc(Br)cc2)sc2c1CCCC2 | / | / | . | . | / | /
COc1ccc(Br)cc1/C=N/N1C(=O)CSC1=S | . | . | . | . | 14.1µM | .
COC(=O)c1cccc(NC(=S)NCc2ccco2)c1 | . | . | . | . | ? | .
COc1ccccc1N(Cc1ccccc1)S(=O)(=O)c1cccc(C(=O)Nc2cc(C)ccn2)c1 | ? | 10µM | . | . | 6.3µM | .
CN(CC(=O)Nc1c(Cl)cccc1Cl)C(=O)CCC1CCCC1 | . | 11µM | . | . | . | .
Cc1ccc(-c2cc(C(=O)N/N=C/c3ccoc3)c3ccccc3n2)cc1 | . | 10µM | ? | . | 7.08µM | ?
C=C(C)COc1ccc(-c2[nH]ncc2Oc2ccccc2OC)c(O)c1 | . | ? | / | . | 11µM | .
O=C(Nc1nnc(C2CC2)s1)C1Cc2ccccc2CN1S(=O)(=O)c1ccccc1F (stereo not given) | . | ? | ? | . | 8.91µM | .
SMILES | a7 integrin act | Gal4-VP16 FLuc | BCR signal inh | Mito fusion act | RORg inh | uPA generation
CN(C)c1ncc2nc(-c3ccc(Cl)cc3)c(=O)n(CCC#N)c2n1 | / | . | / | / | . | /
COCCNc1ncnc2ccc(-c3ccoc3)cc12 | / | . | / | / | . | /
CCOC(=O)c1oc2cc(O)c(CC)cc2c(=O)c1-c1cscn1 | . | . | . | . | . | .
O=C(O)CC/C(=N/Nc1ncc(C(F)(F)F)cc1Cl)C(=O)O | . | ? | . | . | 12.6µM | .
O=C(O)Cc1c(Cl)ccc(Cl)c1Cl | / | . | / | / | . | /
C=CCN1C(=O)c2ccc(C(=O)N(CC(C)C)c3c(N)n(CCCC)c(=O)[nH]c3=O)cc2C1=O | . | / | . | . | / | .
CC(C)(C)N1C(=O)[C@H]2[C@H]3[C@H](O)[C@H](O)C/C(=N/OCc4ccccc4)[C@H]3CC[C@@H]2C1=O | / | .[10 µM] | / | / | .[10 µM] | /
Cc1ccnc(NC(=O)c2ccc(C(=O)c3ccccc3)cc2)c1 | . | / | ? | . | / | .
